# Measured values published in PubChem BioAssay (Tox21).
# Values joined by “and” are separate entries in the source; they are usually repeats but may differ in a detail not shown here. Equal entries are not always repeated. Active and inactive are the calls of the source. A call without a number means that no potency is given here. The call rests on the fitted dose curve.
# Biological target: Androgen receptor (Homo sapiens) (UniProt P10275)
# Assay: qHTS assay to identify small molecule agonists of the androgen receptor (AR) signaling pathway in the presence of an antagonist (AID 1259381); further: nearly all actives have a fitted effect of over 15% in size
# Settings: MDA-kb2 MMTV-luciferase, AR agonist + nilutamide, 16 h; series mostly up to 92.4 µM
# Excerpt: National Center for Advancing Translational Sciences [NCATS] NIH Chemical Genomics Center [NCGC] U.S. Environmental Protection Agency [EPA] National Institutes of Environmental Health Sciences [NIEHS] National Toxicology Program [NTP] Assay overview: Androgen receptor (AR) is an important member of nuclear receptor family. Its signaling plays a critical role in AR-dependent prostate cancer and other androgen related diseases. Considerable attention has been given in the past decades to develop methods to study and screen for the environmental chemicals that have the potential to interfere with metabolic homeostasis, reproduction, developmental and behavioral functions. Therefore AR binding assay for screening against androgen agonists and antagonists can be used to identify potential endocrine disruptors. MDA-kb2 cells (from ATCC, deposited by Wilson et al.) are human breast carcinoma cells that were stably transfected with a luciferase reporter gene under control of the MMTV promoter that contains response elements for both androgen receptor (AR) and glucocorticoid receptor (GR). This particular screening for measuring luciferase reporter gene activity using MDA-kb2 cells against Tox21 10K library compounds is a confirmation study on agonist mode screening in the presence of AR-antagonist compound (Nilutamide) at 3.0uM final concentration.
# Assay Protocol Summary: MDA-kb2 cells (cells cultured without CO2) were dispensed at 3,000 cells/well in 4uL of culture medium into white wall/solid-bottom 1536-well plates (Corning Life Sciences, Corning, NY) using a Multidrop Combi (Thermo Fisher Scientific Inc., Waltham, MA) dispenser. The assay plates were incubated at 37C and 0% CO2 for 5hr. One uL of 3.0uM (final concentration) Nilutamide or assay buffer was added using two separate tips of Flying Reagent Dispenser (FRD, Aurora Discovery, San Diego, CA). Then 23nL of compounds dissolved in DMSO at 15 concentrations and positive controls were transferred to the assay plates using a Pintool station (Wako, San Diego, CA). The assay plates were incubated at 37C and 0% CO2 for 16hr. For luciferase read, 4uL/well ONE-Glo reagent (Promega Corporation, Madison, WI) was added to each well of the assay plates using FRD. After 30min incubation at room temperature, the luminescence signal was measured using a ViewLux plate reader (PerkinElmer, Shelton, CT).
# Potency means the concentration at half of the fitted maximal effect.
# Sequence of Androgen receptor (Homo sapiens) (P10275 whole entry, looked up): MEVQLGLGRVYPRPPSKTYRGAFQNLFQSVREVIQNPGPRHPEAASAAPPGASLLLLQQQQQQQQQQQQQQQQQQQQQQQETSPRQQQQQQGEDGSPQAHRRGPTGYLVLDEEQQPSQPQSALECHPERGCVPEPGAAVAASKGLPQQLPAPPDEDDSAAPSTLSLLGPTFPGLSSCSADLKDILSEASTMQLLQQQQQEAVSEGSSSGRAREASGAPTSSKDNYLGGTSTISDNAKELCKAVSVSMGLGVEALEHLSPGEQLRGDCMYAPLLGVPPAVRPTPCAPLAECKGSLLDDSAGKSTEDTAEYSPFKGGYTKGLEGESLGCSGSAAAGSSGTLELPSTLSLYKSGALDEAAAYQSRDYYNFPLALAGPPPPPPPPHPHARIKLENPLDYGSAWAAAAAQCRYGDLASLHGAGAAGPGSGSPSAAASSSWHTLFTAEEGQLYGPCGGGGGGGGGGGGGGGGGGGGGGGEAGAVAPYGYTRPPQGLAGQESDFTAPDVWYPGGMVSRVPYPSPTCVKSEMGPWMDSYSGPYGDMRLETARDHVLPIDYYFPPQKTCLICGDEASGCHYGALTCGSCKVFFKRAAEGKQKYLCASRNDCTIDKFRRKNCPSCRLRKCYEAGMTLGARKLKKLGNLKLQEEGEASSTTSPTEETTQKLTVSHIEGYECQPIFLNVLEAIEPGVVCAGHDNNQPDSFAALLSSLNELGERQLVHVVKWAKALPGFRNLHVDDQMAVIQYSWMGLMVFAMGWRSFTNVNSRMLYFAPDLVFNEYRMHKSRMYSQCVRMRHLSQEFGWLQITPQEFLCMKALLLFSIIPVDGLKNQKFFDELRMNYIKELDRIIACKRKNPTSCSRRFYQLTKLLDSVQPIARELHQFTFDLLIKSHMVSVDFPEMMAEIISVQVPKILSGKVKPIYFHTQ
row,SMILES,Potency
1,N#Cc1cc(Br)c(O)c(Br)c1,inactive
2,CCCCCCCCOC(=O)c1ccccc1C(=O)OCCCCCCCC,inactive
3,O=[N+]([O-])c1c(Cl)c(Cl)c(Cl)c(Cl)c1Cl,inactive
4,O=[N+]([O-])c1ccc(O)c([N+](=O)[O-])c1,inactive
5,Nc1ccncc1,inactive
6,Cc1cc(Cl)ccc1OCCCC(=O)O,inactive
7,CC(C)(OOC(C)(C)c1ccccc1)c1ccccc1,inactive
8,COP(=O)(OC)OC,inactive
9,CC(C)Oc1cc(-n2nc(C(C)(C)C)oc2=O)c(Cl)cc1Cl,inactive
10,CCCCC(CC)COC(=O)c1ccc(C(=O)OCC(CC)CCCC)c(C(=O)OCC(CC)CCCC)c1 (stereo not given),inactive
11,Nc1ccc(Cl)cc1N,4.86 µM (active)
12,O=C(O)CC[N+](=O)[O-],inactive
13,c1cc(OCC2CO2)ccc1Cc1ccc(OCC2CO2)cc1 (stereo not given),inactive
14,CCC(=O)O[C@H]1CC[C@H]2[C@@H]3CCC4=CC(=O)CC[C@]4(C)[C@H]3CC[C@]12C,48.6 nM (active) and 47.3 nM (active)
15,COP(=S)(OC)Oc1cc(Cl)c(Cl)cc1Cl,inactive
16,CCN(CC)C(=O)/C(Cl)=C(\C)OP(=O)(OC)OC,inactive
17,C=C(C)[C@H]1Cc2c(ccc3c2O[C@@H]2COc4cc(OC)c(OC)cc4[C@@H]2C3=O)O1,inactive
18,Nc1c(Cl)cc([N+](=O)[O-])cc1Cl,inactive
19,CCc1cccc(CC)c1N(COC)C(=O)CCl,inactive
20,CCCCNC(=O)n1c(NC(=O)OC)nc2ccccc21,inactive
